About 14,000 (4.5%) of roughly 310,000 compounds showed an effect of 50% or more. Effects have a minus sign here. This is one part of a sample in which strong results are shown more often than they occur.
The compounds below were run against human ether-à-go-go-related gene (hERG) potassium channel (human, UniProt Q12809) (assay: primary screen, population patch clamp on CHO cells stably expressing hERG; higher = less effect of the substance).
Description: Briefly, Chinese hamster ovary (CHO) cells stably expressing the hERG channel were dislodged from tissue culture flasks and dispensed into PPC plates. […] During the recording, background leak currents were estimated by a 100 ms step to -80 mV from an initial holding potential of -70 mV and subtracted from the subsequent current measurement. The campaign was conducted in two phases using slight differences in recording protocol. In the first phase, the initial voltage pulse used a 100 ms step to -30 mV from a holding potential of -70 mV, a 2 s conditioning step to +25 mV, and a 2 s test step to -30 mV. During the second phase of the screen, the potential during the conditioning step was raised to +45 mV. In both phases of the campaign, a secondary voltage pulse was applied using the same parameters as the second phase initial pulse. The initial and secondary pulses were applied in the absence of compound, and upon application of 1 μM and 10 μM test concentrations. […]
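Also: peak tail current of the secondary pulse compared with the same well before compound.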

Sequence of human ether-à-go-go-related gene (hERG) potassium channel (Q12809 whole entry, looked up): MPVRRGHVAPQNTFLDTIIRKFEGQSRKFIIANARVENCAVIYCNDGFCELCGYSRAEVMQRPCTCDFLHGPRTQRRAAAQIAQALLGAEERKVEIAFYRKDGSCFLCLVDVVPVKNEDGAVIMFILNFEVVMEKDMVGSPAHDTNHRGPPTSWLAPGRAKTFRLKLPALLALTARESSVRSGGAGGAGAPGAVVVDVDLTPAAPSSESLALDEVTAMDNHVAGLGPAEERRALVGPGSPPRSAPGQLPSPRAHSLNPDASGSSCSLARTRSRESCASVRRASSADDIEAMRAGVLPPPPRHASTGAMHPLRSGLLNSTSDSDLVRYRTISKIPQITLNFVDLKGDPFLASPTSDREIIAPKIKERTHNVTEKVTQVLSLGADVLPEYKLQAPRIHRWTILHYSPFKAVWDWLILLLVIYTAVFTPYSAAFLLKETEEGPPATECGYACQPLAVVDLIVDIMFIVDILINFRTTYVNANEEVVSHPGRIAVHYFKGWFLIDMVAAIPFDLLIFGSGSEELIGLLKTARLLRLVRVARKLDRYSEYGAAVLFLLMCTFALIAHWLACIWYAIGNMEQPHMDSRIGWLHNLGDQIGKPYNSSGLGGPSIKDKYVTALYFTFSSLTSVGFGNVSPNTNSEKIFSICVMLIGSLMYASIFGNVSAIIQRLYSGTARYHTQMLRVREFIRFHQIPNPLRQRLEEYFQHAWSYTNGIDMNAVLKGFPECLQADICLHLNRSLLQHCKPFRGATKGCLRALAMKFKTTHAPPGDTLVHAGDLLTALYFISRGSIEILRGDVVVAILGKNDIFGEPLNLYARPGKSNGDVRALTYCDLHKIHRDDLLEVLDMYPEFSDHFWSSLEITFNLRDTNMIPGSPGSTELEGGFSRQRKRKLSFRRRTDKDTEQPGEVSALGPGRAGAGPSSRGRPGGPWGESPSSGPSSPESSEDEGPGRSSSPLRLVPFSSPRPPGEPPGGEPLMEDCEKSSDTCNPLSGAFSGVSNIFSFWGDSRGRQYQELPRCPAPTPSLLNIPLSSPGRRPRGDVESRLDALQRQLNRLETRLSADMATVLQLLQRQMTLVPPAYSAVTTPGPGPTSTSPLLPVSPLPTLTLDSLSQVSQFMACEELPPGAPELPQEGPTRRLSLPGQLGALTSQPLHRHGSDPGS

SMILES	hERG current change (%, negative = inhibition) at 10uM [%]
Cc1ccc(NC(=O)CSc2nnc(-c3ccoc3C)n2CCCN(C)C)cc1Cl	-69.3
Cn1c(NCCCN2CCOCC2)nc2c1c(=O)n(Cc1ccc(Cl)c(Cl)c1)c(=O)n2C	-46
Cc1ccc(/C=N/NC(=O)CSc2nc3ccccc3n2Cc2ccc(Cl)cc2)o1	-16.2
CCOC(=O)CSc1nc(C)c2ccccc2n1	0.921
C=CCNc1nc(Nc2ccc([N+](=O)[O-])cc2)nc(N2CCCC2)n1	-23.8
CN(C)CCCN(C(=O)c1ccc(C(=O)c2ccccc2)cc1)c1nc2ccc(F)cc2s1	-74.9
CN(Cc1cnccn1)C(=O)C1CCC(=O)N(CCc2ccc(Cl)cc2)C1 (stereo not drawn)	-67.9
COc1ccc(OCC(O)CN2CCc3ccccc3C2)cc1.Cl (stereo not drawn)	-33.1
CCSc1nc2c(c(=O)n1-c1ccc(F)cc1)SCC2	-4.12
O=C1c2ccccc2C(=O)N1CCc1csc(-c2cccc(F)c2)n1	-22.5
CN1CCc2c(sc3c2c(=O)n(-c2ccccc2)c2nnc(SCc4ccc(Cl)cc4)n32)C1	-2.08
Cc1ccc2oc(=O)c3cnn(CC(=O)N(CCCN4CCOCC4)Cc4ccco4)c3c2c1	-57.5
CC1=C(C(=O)Nc2ccccn2)C(c2ccc(N(C)C)cc2)n2ncnc2N1 (stereo not drawn)	-62.7
c1ccc(CCC2CCCCN2Cc2nc(-c3ccc4c(c3)OCO4)no2)nc1 (stereo not drawn)	-55.7
O=C(c1ccc(F)cc1)N1CCC(C(=O)N2CCN(S(=O)(=O)c3cccc([N+](=O)[O-])c3)CC2)CC1	-34.5
CN(C)CCCN(C(=O)c1ccc(C(=O)c2ccccc2)cc1)c1nc2cc3c(cc2s1)OCCO3.Cl	-50
COc1ccc(-c2cc(C)no2)cc1S(=O)(=O)N(C)c1ccc(C)c(C)c1	-1.83
CCOC(=O)C1(Cc2ccc(OC)cc2)CCN(C(=O)c2cccc3nccnc23)CC1	-31.4
O=S1(=O)N=C(N(Cc2cccs2)c2ccc(O)cc2)c2ccccc21	-39.1
Cc1cc2c(c(=O)n1Cc1ccccn1)C(c1ccc3c(c1)OCO3)C(C#N)=C(N)O2 (stereo not drawn)	-0.622
Cc1ccc(S(=O)(=O)N(C)c2ccc(C(=O)O)cc2)cc1	-17.1
COc1ccc(-c2[nH]ncc2CN(Cc2nccn2C)C(C)C)c(F)c1	-39.7

SMILES	hERG current change (%, negative = inhibition) at 10uM [%]
Cc1ccc(C)c(Cn2c(=O)c3c(nc4n3CCN4Cc3ccco3)n(C)c2=O)c1	-3.76
COc1ccc(S(=O)(=O)N2CCC(C(=O)Nc3ccccc3N3CCCCC3)CC2)cc1OC	3.04
CC(NS(=O)(=O)c1ccc(Br)cc1)C(=O)NC1CCCCCC1 (stereo not drawn)	5.35
CN(C)Cc1ccccc1Cc1ccccc1.O=C(O)/C=C\C(=O)O	-10.1
Cc1cc(Cl)ccc1OCC(=O)Nn1c(C)ccc1C	3.73
COc1ccccc1CNC(=O)CN1CCC(NC(=O)c2ccccc2F)CC1.Cl	-14.5
COc1ccc(/C=C/C(=O)N(C)C2CCS(=O)(=O)C2)cc1OC (stereo not drawn)	2.01
CCOC(=O)c1c(CSc2ccccc2)oc2ccc(O)cc12	3.91
CCOc1ccc(C(=O)Nc2ccc3nc(N4CCN(CC)CC4)cc(C)c3c2)cc1	-23
CCOC(=O)c1ccc(OCCOc2ccccc2C)cc1	24
CCCOc1ccc(N2C(=O)CC(N3CCN(c4nc5ccccc5s4)CC3)C2=O)cc1 (stereo not drawn)	8.46
COc1cccc(-n2c(SCC(=O)NCCc3ccccc3)nnc2-c2ccoc2C)c1	-76.8
COc1ccc(C)cc1-n1c(SCC(=O)NC2CC2)nc2ccccc2c1=O	-17.4
COc1ccc(-c2[nH]ncc2CN2CCN(C(=O)c3ccco3)CC2)cc1F	-6.81
N#Cc1sc(C(N)=O)c(-c2ccccc2)c1-c1ccccc1	9.86
CCOc1ccc2nc(N3CCC(C(=O)N4CCN(c5ccccn5)CC4)CC3)sc2c1	-45.7
Cc1nnc(SCc2ccc(F)cc2)n1NC/C=C/c1ccccc1	-18.6
Cn1[nH]c(-c2ccccc2)c(/C=N/O)c1=O	-15.1
COc1ccc(NC(=O)CCc2nnc3ccc(N4CCN(c5cccc(OC)c5)CC4)nn23)cc1	-22.8
CCN(CC)c1nc(N2CCN(CCO)CC2)nc2ccccc12.Cl	-27.8
CCN1C(=O)c2ccccc2Sc2ccc(C(=O)NCCCN3CCOCC3)cc21	-17.8
CCCCCC(=O)NNC(=O)Cc1ccc([N+](=O)[O-])cc1	-1.38

SMILES	hERG current change (%, negative = inhibition) at 10uM [%]
CCn1c(N2CCN(CC(=O)Nc3cccc(C)c3C)CC2)nc2ccccc21	-63.6
O=C(Nc1cnc2ccccn2c1=O)c1ccc(Cl)cc1	-23
CC(NC(=O)c1ccc(CS(C)(=O)=O)cc1)c1cccc2ccccc12 (stereo not drawn)	10.1
CCn1cc(C(=O)NC2CCCCC2)c(=O)c2cc(S(=O)(=O)N(C)C)ccc21	2.38
COc1cc(OC)cc(C(=O)Nc2cccc(NC(C)=O)c2)c1	-1.56
Cc1nc2ccc(NC(=O)c3ccc(Cl)c(S(=O)(=O)N(C)c4ccccc4)c3)cc2s1	10.3
CCCN(CCC)S(=O)(=O)c1ccc2c(c1)CCCN2C(C)=O	-47.2
Cc1cc(C)nc(N/N=C/c2c(CO)cnc(C)c2O)n1	-10.7
CC(C)OCCCNC(=O)c1ccc2c(=O)n(Cc3ccc4c(c3)OCO4)c(=S)[nH]c2c1	21.3
O=C1C2C3C=CC(C3)C2C(=O)N1c1n[nH]c(-c2cccnc2)n1 (stereo not drawn)	11.1
COc1ccccc1NC(=O)CSc1nc2ccccc2c(=O)n1CCNC(C)=O	-62.2
CC[n+]1c(/C=C/Nc2ccccc2)sc2ccccc21.[I-]	-72.2
Cc1ccc(-c2c[n+](CC(=O)Nc3cc(=O)n(C)c(=O)n3C)c3n2CCC3)cc1.[Cl-]	-0.179
O=C(NCCc1ccccc1F)/C(=C/c1cccnc1)NC(=O)c1ccccc1	-52.2
CCc1ccc(NC(=O)CN2CCCN(S(=O)(=O)c3ccc(F)cc3)CC2)cc1	-63.9
CC(C)CC(c1nnnn1Cc1ccco1)N1CCN(C2CCCC2)CC1.Cl (stereo not drawn)	-38.1
CC1CCCN(c2ccc(F)cc2N)C1.Cl (stereo not drawn)	11.2
COc1ccccc1Nc1nc(NCc2ccco2)c2ccccc2n1.Cl	-20.3
C=CCNC(=O)NC(=O)CN1C(=O)NC(c2ccccc2)(c2ccccc2)C1=O	-69.5
Cc1ccc(C)c(N2CCN(CCCNC(=O)CCn3c(=O)c4cccn4c4cccnc43)CC2)c1	-70
COc1cccc(OC)c1CN1CCCC(C(=O)c2ccccc2SC)C1 (stereo not drawn)	-72.6
CC1CN(C(=O)CSc2nc(N)cc(N)n2)CC(C)O1 (stereo not drawn)	-10.3

SMILES	hERG current change (%, negative = inhibition) at 10uM [%]
Cc1ccc2[nH]c(=O)c(CN(CCCN3CCOCC3)C(=O)Nc3cccc(Cl)c3)cc2c1	-32.4
O=C(N/N=C/c1ccc(Br)s1)Nc1ccccc1	4.13
Cc1cccc(CN2CCC(C(=O)Nc3ccc(Oc4cccnc4)cc3)CC2)c1	-14
CN(/N=C/c1cccc(Br)c1)C1=NS(=O)(=O)c2ccccc21	-11.8
COC(=O)c1ccc(-c2noc(CN(Cc3nccn3C)C(C)C)n2)cc1	-37
CCN(CC)S(=O)(=O)c1ccc(C(=O)OCCN2C(=O)CCC2=O)cc1	-7.82
CCn1c(C)[n+](CCOC(C)=O)c2cc(Cl)c(Cl)cc21.[I-]	-8.87
CC(=O)NC1=C(Nc2ccc(N(C)C)cc2)C(=O)c2ccccc2C1=O	-9.79
CCCC(=O)Nc1cccc(NC(=O)c2ccc([N+](=O)[O-])cc2Cl)c1	-14.5
Cc1ccc(C(=O)CCC(=O)OCC(=O)Nc2ccc3[nH]c(=O)[nH]c3c2)cc1	14
COc1ccccc1-c1nnc(C2CCN(S(=O)(=O)c3ccccc3[N+](=O)[O-])CC2)o1	-45.2
CCOCCCNC(=S)Nc1cc(C)cc(C)c1	11
O=c1c2ccccc2ncn1-c1ccc([N+](=O)[O-])c(C(F)(F)F)c1	-3.74
CCOC(=O)N1CCC(N2CCCC(C(=O)c3cc(F)ccc3OC)C2)CC1 (stereo not drawn)	-86.7
Cc1cc([N+](=O)[O-])nn1CC(=O)NCc1ccccc1	24.2
CCCc1cc(=O)n2nc(N3CCC(C(=O)NCc4ccco4)CC3)sc2n1	-44.4
CSc1ccccc1C(=O)C1CCCN(Cc2ccn[nH]2)C1 (stereo not drawn)	-8.34
S=C(Nc1ccc(Oc2ccccc2)cc1)N(CCCN1CCOCC1)Cc1ccccn1	-70
CCN1CCN(c2ccc(S(=O)(=O)N3CCOCC3)cc2NC(=O)c2ccc(C)c(C)c2)CC1	-40
CN1CCN(C(=O)c2ccc(Cl)cc2)CC1	8.8
COc1ccc(N2CN=C3SCC(=O)N3C2)cc1	11.5

Source: publication PMC4336329 (PLoS ONE, 2015)
